Source: PubChem BioAssay (EPA / NIEHS)
The source made the active and inactive calls. The calls were made as follows: active = hit-call score of the fitted dose curve at least 0.9, where 1 is the maximum; inactive = score below 0.9.

Test: CCTE_Shafer_MEA_dev_per_network_spike_spike_number_mean: CCTE's Neural Network Formation Assay for Mean Number of Spikes in a Network Spike, Shafer Lab (AID 2284053)
Procedure: CCTE_Shafer_MEA_dev assay is conducted using Axion Biosystems 48 well microelectrode array (MEA) plates and Maestro recording system. Each well of the MEA plate contains a grid of 16 microelectrodes embedded in the culture surface. Electrically active cells, such as neurons, can be cultured over the electrodes, and electrical activity in these cells can be recorded extracellularly. The spontaneous firing of neurons is captured from each electrode on a microsecond timescale providing both temporally and spatially precise data. […] The CCTE_Shafer_MEA_dev assay uses primary cultures of rat cortical neurons. Recordings are made on days post-plating 5, 7, 9 and 12. As these cultures mature over time, neural networks develop functional activity and form cohesive networks in which electrical activity can be highly coordinated. CCTE_Shafer_MEA_dev_per_network_spike_spike_number_mean is 1 of 19 assay components of the CCTE_Shafer_MEA_dev assay. It measures the average number of spikes (action potential firings) in a network spike (temporally-clustered group of spikes across multiple electrodes) as the number of spikes that occur within a 0.05 s time window at the peak of a network spike divided by the total number of network spikes during a recording in a microelectrode array (MEA) using Axion Biosystems Maestro 768 channel amplifier with the AxIS adaptive spike detector. To collapse across multiple recordings made on days post-plating 5, 7, 9 and 12, the trapezoidal area-under-the-curve of the component is calculated.Data from the assay component CCTE_Shafer_MEA_dev_per_network_spike_spike_number_mean was analyzed into 1 assay endpoint. This assay endpoint, CCTE_Shafer_MEA_dev_per_network_spike_spike_number_mean, was analyzed in the negative analysis fitting direction relative to DMSO as the negative control and baseline of activity. Using a type of functional reporter, gain or loss-of-signal activity can be used to understand electrical activity.
On the day prior to culture, each well was coated thoroughly with 150 uL of 0.05% polyethyleneimine (PEI, Sigma Cat P3143) in 50 mM HEPES (Sigma Cat H7523) at a pH of 8. The plate was incubated at 37C for one hour. PEI was rinsed out with 500 uL of sterile water three times. Plates were stored at 4C until the day of culture. This culture was plated at a seeding density of 1.5 x 10^5 cells/well on a 48-well MEA plate, prepared as described above. Cells were administered via a 25 uL media/laminin ([…]; Sigma Cat L2020-1MG) drop directly onto the microelectrode array, as adding the cells with the laminin results in better attachment than pre-coating with laminin. After 2 hours, an additional 475 uL of cortical media was added and the cells returned to the incubator. Exposure starts at day 0 of plating and is continued over twelve days of network development until the experiment is terminated. Cells are fed with fresh medium on DIV 5 and 9, following the recordings on those days. The entire volume of media in the well is exchanged and any vehicle or compound treatment is renewed. Complete details are found in OP-NHEERL/ISTD/SBB/TJS/2015-03-r0 (available on request, email shafer.tim@epa.gov). Measurement of the electrical activity is non-invasive, and recordings can be made from the same plate over multiple different days of the culture. In cortical neurons, this allows for the measurement of extracellular action potentials over the period during which networks form in the MEA plate.

SMILES	AC50	outcome
CCOCn1c(-c2ccc(Cl)cc2)c(C#N)c(Br)c1C(F)(F)F	6.48 µM (active)	
FC(F)OCC(F)(F)C(F)(F)F		inactive
Cc1cc(C(F)(C(F)(F)F)C(F)(F)F)ccc1NC(=O)c1cccc(I)c1C(=O)NC(C)(C)CS(C)(=O)=O	17.4 µM (active)	
OC(Cc1ccccc1Cl)(Cn1[nH]cnc1=S)C1(Cl)CC1 (stereo not given)	23.6 µM (active)	
C=CC(F)(C(F)(F)F)C(F)(F)C(F)(F)F (stereo not given)		inactive
NC(=O)c1ccc(N)nc1	4.19 µM (active)	
O=S(=O)(F)C(F)(F)C(F)(F)C(F)(F)C(F)(F)F		inactive
Cc1ccccc1OP(=O)(Oc1ccccc1C)Oc1ccccc1C	20.3 µM (active)	
C=CCOC(F)(C(F)(F)F)C(F)(F)F		inactive
CC(=O)C(F)(F)C(F)(F)F		inactive
CC(F)(F)CC(F)(F)F		inactive
CC(C)[C@@H](Nc1ccc(C(F)(F)F)cc1Cl)C(=O)OC(C#N)c1cccc(Oc2ccccc2)c1 (stereo not given in full)		inactive
CC1(C)[C@H](C(=O)O[C@H](C#N)c2cccc(Oc3ccccc3)c2)[C@@H]1/C=C(\Cl)C(F)(F)F	12.9 µM (active)	
CS(=O)(=O)c1ccc(C(=O)C2C(=O)CCCC2=O)c(Cl)c1COCC(F)(F)F		inactive
CNC(=O)CSP(=O)(OC)OC		inactive
